# Assay outcomes as filed in PubChem.
# Most compounds without a hit are left out; they make up all but 11% or so of the library.
# HPGD inh: blocks human HPGD enzyme activity; P15428; purified HPGD, NADH fluorescence kinetic, PGE2 substrate; Potency, µM, usual class: inhibitors; 150,000 tested, 4.3% active; AID 894
#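 NADH formation kinetics: reaction with 30 uM PGE2 and 1 mM NAD+ (final), 20 nM enzyme, Tris-HCl pH 8 with Tween 20, after 15 min compound preincubation at room temperature. Fluorescence change, last versus first of five reads.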
# PNC inhibitor: blocks assembly of the perinucleolar compartment; activity change (PNC), negative = inhibition, % at 10 µM; PC3M PTB-GFP, PNC prevalence imaging, 16 h; hits give low values; AID 2417; 140,000 tested, 3.1% active;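 active = readout at or below -70, meaning at least 70% loss of cells showing the perinucleolar compartment, a nuclear body marking cancer cells; inconclusive = readout between -30 and a set limit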
#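 Read-out is percentage of cells bearing a perinucleolar compartment, from automated 20x imaging of fixed, Hoechst-stained PC3M PTB-GFP cells. Cells were seeded 4 h, then exposed 16 h to compound (23 nl of library stock) in duplicate plates.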
# ALDH1A1 block: ALDH1A1 (human) enzyme inhibition; P00352; Purified ALDH1A1, NADH fluorescence, propionaldehyde substrate; Potency, µM (top dose mostly 75.3 µM), most hits filed as inhibitors; 220,000 tested, 7.3% active; AID 1030
# Target sequence (P00352 whole entry, looked up): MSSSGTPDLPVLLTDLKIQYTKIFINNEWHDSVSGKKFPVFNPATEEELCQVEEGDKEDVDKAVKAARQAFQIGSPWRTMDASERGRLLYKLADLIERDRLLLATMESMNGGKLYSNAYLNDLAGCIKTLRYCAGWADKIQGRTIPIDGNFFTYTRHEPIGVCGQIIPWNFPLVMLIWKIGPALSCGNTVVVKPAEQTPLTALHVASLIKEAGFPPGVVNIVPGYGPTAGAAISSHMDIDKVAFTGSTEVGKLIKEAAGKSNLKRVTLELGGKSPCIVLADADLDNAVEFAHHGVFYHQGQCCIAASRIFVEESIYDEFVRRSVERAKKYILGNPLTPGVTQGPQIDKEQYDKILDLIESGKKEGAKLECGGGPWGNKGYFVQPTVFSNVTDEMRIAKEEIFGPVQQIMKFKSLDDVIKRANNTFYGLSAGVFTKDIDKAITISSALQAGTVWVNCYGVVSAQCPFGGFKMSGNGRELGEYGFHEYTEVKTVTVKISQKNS
# A number is an active result; i = inactive; ? = inconclusive; nt = not tested or not shown; [ ] = dose if it differs, or a comment. Unless noted, calls follow the shape of the dose curve; as a rule, active = well fitted inhibition curve with a large enough effect (not every such curve was filed as active); inconclusive = small, poorly fitted or top-dose-only effect, or another doubt; inactive = no such curve, though single readings can be large or run the other way.
SMILES,HPGD inh,PNC inhibitor,ALDH1A1 block
O=C(CN1CCN(c2ccccn2)CC1)Nc1ccccc1,i,i,i
COc1ccc(S(=O)(=O)Nc2cc(Cl)ccc2OC)cc1,i,?,i
CC(=O)NN1C(=O)/C(=C\c2ccc(Cl)cc2)SC1=S,nt,nt,i
O=C(Nc1cccc(-c2cnc3ccccc3n2)c1)c1cccc(NC(=O)c2ccco2)c1,i,i,?
COc1ccc(NC(=O)C2CCC(N3C(=O)C4C5C=CC(C5)C4C3=O)CC2)cc1 (stereo unspecified),i,i,7.9µM
CCOc1ccc(S(=O)(=O)N/N=C(\C)C2CCCCC2)cc1,i,i,1.78µM
COc1ccc(NS(=O)(=O)c2cccc(-c3nnc(-c4ccccc4)o3)c2)cc1,i,i,?
Cc1cc(C)c(NC(=O)/C(=C/c2ccccc2)c2ccccc2)c(C)c1,i,i,i
CC1(C)Cc2c(sc(/N=C/N3CCCCCC3)c2C#N)C(C)(C)N1,nt,nt,i
Cc1nn(C)cc1C(=O)Nc1cc(Oc2ccc(Cl)cc2)cc([N+](=O)[O-])c1,i,i,i
CC1CCN(S(=O)(=O)c2cc([N+](=O)[O-])ccc2Cl)CC1,nt,nt,3.5µM
N#Cc1cccc(-c2nc3cnc(Oc4cccc(Cl)c4)nc3n(C3CC3)c2=O)c1,nt,nt,25µM
O=C(O)c1ccc(CS(=O)(=O)Cc2ccccc2F)o1,i,i,i
Cn1nc(C(=O)OCCN2C(=O)c3ccccc3C2=O)c2ccccc2c1=O,20µM,i,i
O=C1c2c(O)cccc2Cc2cccc(O)c21,i,nt,25µM
COc1ccccc1N(CC(O)CN1C(=O)NC(C)(C)C1=O)S(=O)(=O)c1ccc(C)cc1 (stereo unspecified),i,i,i
C[C@](N)(C(=O)O)c1ccc(-c2nn[nH]n2)cc1,i,nt,16µM
CCOC(=O)C1(Cc2ccc(O)cc2)NC(c2ccco2)C2C(=O)N(c3ccccc3F)C(=O)C21 (stereo unspecified),i,?,?
COc1ccc(-n2c(C)nc3cc(C(=O)N4CCOCC4)ccc32)cc1,2.2µM,?,?
CCn1ncc(Br)c1C(=O)Nc1ccc(F)cc1F,i,i,i
Nc1nc(-c2ccc3c(c2)CCO3)cs1,nt,nt,i
CCOC(=O)Cn1c(=NC(=O)c2cc(-c3cccs3)nc3ccccc23)sc2cc(S(N)(=O)=O)ccc21,?,i,?
CCOc1ccc2[nH]c(=O)c(CN(CCO)Cc3nnnn3CCc3ccccc3)cc2c1,i,-85,?
Nc1c(-c2cccc(Cl)c2)cnn1-c1cccc(C(F)(F)F)c1,13µM,i,i
CCOC(=O)Cc1c(C)nc(SC)[nH]c1=O,nt,nt,i
SMILES,HPGD inh,PNC inhibitor,ALDH1A1 block
CC(C)OC(=O)c1ccc(COC(=O)c2cccc(-c3nnc(-c4ccccc4)o3)c2)cc1,i,?,i
OC(COCc1ccc(Cl)cc1)CN1CCN(c2ccccn2)CC1 (stereo unspecified),i,i,i
CCN(CCO)c1ncnc2c1sc1nc(C(C)C)c3c(c12)CC(C)(C)OC3,?,i,?
O=C(NNC(=O)C(c1ccccc1)c1ccccc1)c1ccccn1,i,i,i
CC(C)[C@@H](CC(=O)N[C@@H]1CCCC[C@H]1C(=O)N[C@H](CC(=O)N[C@@H](CCC(=O)O)CC(=O)O)Cc1c[nH]c2ccccc12)NC(=O)C[C@H](CO)NC(=O)[C@@H]1CCCC[C@H]1N,i,nt,i
CC(C)(C)c1ccc(/C=C/C(=O)c2ccc(NC3=NCCCS3)cc2)cc1,20µM,i,i
Cc1ccc(C)c(NC(=S)N(Cc2ccc(Cl)cc2)Cc2ccc(C(=O)O)cc2)c1,nt,nt,i
CC1=CC(c2ccccc2)n2nc(N3C(=O)c4ccccc4C3=O)nc2N1 (stereo unspecified),i,i,i
COc1cc(OC)c(C(=O)NCc2cccnc2)cc1OC,nt,nt,i
CCOC(=O)c1[nH]c2c(c1C)C(=O)CC(c1ccc(F)cc1)C2 (stereo unspecified),i,-95,i
O=C(NCC1CCCO1)C(=Cc1cccc([N+](=O)[O-])c1)C(=O)NCC1CCCO1 (stereo unspecified),i,i,i
Cc1ccc(NNC(=O)c2cc(C(C)(C)C)nn2Cc2ccccc2)cc1,nt,nt,15µM
Cc1cccc(NC(=S)N2CCn3cccc3C2c2cccnc2)c1 (stereo unspecified),i,?,?
Cc1ccccc1CN(C)C(C)C(=O)Nc1ccccc1F (stereo unspecified),nt,nt,i
CCOC(=O)Cc1csc(NC(=O)c2cc3c(s2)CCCC3)n1,i,i,?
COc1cc(C(=O)NNC(=O)c2ccc(NC(C)=O)cc2)cc(OC)c1OC,nt,nt,i
Nc1nc(CSC(=S)N2CCCCC2)nc(Nc2ccccc2)n1,nt,nt,25.1µM
COc1ccc(NC(=O)N2CCC(n3nnc4cc(C)ccc43)CC2)cc1,i,i,i
C=CCSC1=C(C#N)C2(CCCCC2)C(C#N)C(=O)N1 (stereo unspecified),i,i,2.51µM
CCCn1nnc(NC(=O)/C=C/c2cc(Br)ccc2OC)n1,nt,nt,i
CCC(C(=O)OCC(=O)Nc1cc(Cl)cc(Cl)c1)c1ccccc1 (stereo unspecified),i,i,i
COc1nc(N/N=C/c2cc3c(cc2Br)OCO3)nc(N2CCOCC2)n1,nt,i,7.94µM
CCOC(=O)/C(C(=O)Nc1ccccc1Br)=C1/NC(C)(C)Cc2ccccc21,i,i,28.2µM
CC1CCCC(NC(=O)c2ccc3c(=O)n(CC4CCCO4)c(=O)[nH]c3c2)C1C (stereo unspecified),i,i,?
COc1cccc(C(=O)NC(=S)Nc2ccc(Cl)c(C(=O)O)c2)c1,i,i,?
SMILES,HPGD inh,PNC inhibitor,ALDH1A1 block
COc1ccc(S(=O)(=O)N2CCCCCC2)cc1N(C)S(=O)(=O)c1ccc(Cl)cc1,i,i,i
CCCCCCn1c(SCC(C)C)nc2c1c(=O)[nH]c(=O)n2C,i,i,i
COc1cccc(NS(=O)(=O)c2c(C)n(C)c(=O)n(C)c2=O)c1,i,?,i
CCc1ccc2[nH]c(=O)c(CN(Cc3ccccc3OC)Cc3nnnn3Cc3ccco3)cc2c1,i,i,25.1µM
Cc1ccc2[nH]c(=O)c3cc(C(=O)N(C)Cc4ccco4)sc3c2c1,?,i,?
Cc1cc(SCC(=O)OCC(=O)N2CCN(C(=O)c3ccco3)CC2)c(C)cc1Br,i,i,32µM
Cc1cccc(N2CCN(C3=NC(=O)/C(=C\c4cn[nH]c4-c4ccccc4)S3)CC2)c1,i,i,i
CC(C)CCNC(=O)Cn1cc2c(n1)CCCCC2,i,i,i
CC(C)CC(=O)NC(=S)Nc1cccc(NC(=O)c2ccccc2)c1,i,?,25.1µM
Cc1ccc2[nH]c(C)cc(=S)c2c1,nt,nt,17.8µM
COc1ccccc1NC(=S)NC(C)=O,nt,nt,i
Cc1occc1C(=O)Nc1ccc(S(=O)(=O)N2CCCC2)cc1,i,i,?
CCOC(=O)c1c(NC(=O)CSc2nnnn2-c2ccccc2)sc2c1CCC(C)C2 (stereo unspecified),i,i,i
COC(=O)CCSCc1cn2cc(Cl)ccc2n1,i,i,i
CC(C)C(NC=C1C(=O)OC(C)(C)OC1=O)C(=O)O (stereo unspecified),i,i,8.91µM
Cc1ccnc(NS(=O)(=O)c2ccc(N=[N+]=[N-])cc2)n1,i,nt,i[13.5 µM]
Cc1ccc(NC(=O)c2cc(S(=O)(=O)NCCC3=CCCCC3)ccc2F)cc1,i,?,22µM
CC1CC2(CCCCC2)N2C(=O)C(=O)c3cccc1c32 (stereo unspecified),i,i,0.0447µM
Cc1ccc[n+](-c2[nH]c(=O)sc2/C=N/NC(=O)c2ccccc2[O-])c1,nt,i,i
O=S1(=O)CC2SC(=S)N(Cc3ccccc3)C2C1 (stereo unspecified),nt,nt,i
C=Cc1ccccn1,i,nt,i
O=[N+]([O-])c1cccc2ccc(/C=C/c3ccc(F)cc3)nc12,i,-113.7,?
O=C(CCCc1c[nH]c2ccccc12)NCC1COc2ccccc2O1 (stereo unspecified),nt,nt,i
Cc1cccc(NC(=S)NN2CCN(C)CC2)c1C,i,i,i
